Records with an inconclusive call do not appear. Entries that show only a call come without a potency. Active and inactive are the calls of the source. Calls come from the whole dose curve; as a rule, active = well fitted cell-killing curve with a large enough effect; inconclusive = small, poorly fitted or top-dose-only effect, or effect the other way; inactive = no such curve, though single readings can be large or run the other way.
Tests used:
[1] = Viability qHTS for spleen associated tyrosine kinase inhibitor (SYKi) naive MV4-11 cells (AID 1963823); note: nearly all actives have a fitted effect of over 40% in size
In short: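 Viability of MV4-11 AML cells lacking prior SYK inhibitor exposure is scored by CellTiter-Glo luminescence following 72 hr compound incubation at 37 C, 5% CO2, seeded at 500 cells per well.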

[2] = Viability qHTS for spleen associated tyrosine kinase inhibitor (SYKi) drug resistant MV4-11 cells (AID 1963824); note: nearly all actives have a fitted effect of over 35% in size
In short: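 SYK-inhibitor-resistant MV4-11 AML cells were seeded at 500 per well onto compound and cultured 72 hours (37 °C, 5% CO2). CellTiter-Glo was then added, and after 10 min at room temperature, luminescence gave viability.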
Potency is the fitted concentration of half-maximal effect.

| Compound | Potency [1] | Potency [2] | viability (% of control) [1] | viability, % of control [2] |
| --- | --- | --- | --- | --- |
| CN(C)c1cc2c(Nc3ccc4c(cnn4Cc4ccccc4)c3)ncnc2cn1 | 8.2 µM (active) | 9.2 µM (active) | – | – |
| N#Cc1ccc2[nH]cc(CCCCN3CCN(c4ccc5oc(C(N)=O)cc5c4)CC3)c2c1 | 11.6 µM (active) | 18.4 µM (active) | – | – |
| Cc1cc(CN)cc(C)c1NC(=O)c1ccc(-c2cc(Cl)ccc2Cl)o1 | 6.51 µM (active) | 9.2 µM (active) | – | – |
| CC1OC(OC2C(OC3C(O[C@H]4CC[C@@]5(C)C(CC[C@]6(C)C5CC=C5C7CC(C)(C)CC(O)[C@]7(C)CC[C@]56C)C4(C)C)OC(C(=O)O)C(O)C3O)OCC(O)C2O)C(O)C(O)C1O (stereo partly drawn) | – | – | 90.6% [at 9.25 µM] (inactive) | 94.4% [at 9.25 µM] (inactive) |
| OC[C@H]1O[C@@H](Oc2ccccc2)[C@H](O)[C@@H](O)[C@@H]1O | inactive | inactive | – | – |
| Cc1occc(=O)c1O[C@@H]1O[C@H](COC(=O)CC(C)(O)CC(=O)O)[C@@H](O)[C@H](O)[C@H]1O (stereo partly drawn) | inactive | inactive | – | – |
| OC[C@H]1O[C@@H](OCc2ccccc2)[C@H](O)[C@@H](O)[C@@H]1O | inactive | inactive | – | – |
| OC[C@@]1(O)CO[C@@H](OC[C@H]2O[C@@H](Oc3ccccc3)[C@H](O)[C@@H](O)[C@@H]2O)[C@@H]1O | inactive | inactive | – | – |
| CC1(C)CCC2(C(=O)OC3OC(CO)C(O)C(O)C3O)CCC3(C)C(=CCC4C5(C)CCC(OC6OC(C(=O)O)C(OC7OC(CO)C(O)C(O)C7O)C(OC7OC(CO)C(O)C(O)C7O)C6O)C(C)(C)C5CCC43C)C2C1 (stereo not drawn) | – | – | 77.9% [at 9.25 µM] (inactive) | 109% [at 9.25 µM] (inactive) |
| C/C=C(/C=C(C)/C=C/C=C/C=C(\C)C(=O)C12OC1C(O)(CCO)NC2=O)C(=O)OC (stereo not drawn) | 8.93 µM (active) | 11.2 µM (active) | – | – |
| CC(C)c1ccc(CO)cc1O[C@@H]1O[C@H](CO)[C@@H](O)[C@H](O)[C@H]1O | inactive | inactive | – | – |
| CC1(C)CC[C@]2(C(=O)O)CC[C@]3(C)C(=CCC4[C@@]5(C)CC[C@H](O[C@@H]6O[C@H](CO)[C@@H](O)[C@H](O)[C@H]6O[C@@H]6O[C@H](CO)[C@@H](O)[C@H](O)[C@H]6O)[C@@](C)(CO)C5CC[C@]43C)[C@@H]2C1 (stereo partly drawn) | inactive | inactive | – | – |
| C[C@]12CC[C@@H]3c4ccc(O[C@@H]5O[C@H](C(=O)O)[C@@H](O)[C@H](O)[C@H]5O)cc4CC[C@H]3[C@@H]1CCC2=O | inactive | inactive | – | – |
| Cc1cc(C)c(Nc2ccnc(Nc3ccc(C#N)cc3)n2)c(C)c1 | 2.31 µM (active) | 4.11 µM (active) | – | – |
| Cc1cccc(N(C)C(=S)Oc2ccc3c(c2)C2CCC3C2)c1 (stereo not drawn) | inactive | inactive | – | – |
| Cc1ccc(C2(C(=O)N3CCC(n4nc(-c5ccccc5)oc4=O)CC3)CC2)cc1 | inactive | inactive | – | – |
| O=C(O[C@H]1[C@@H]2C=CO[C@@H](O[C@@H]3O[C@H](CO)[C@@H](O)[C@H](O)[C@H]3O)[C@@H]2[C@@]2(CO)O[C@@H]12)c1ccc(O)c(O)c1 | inactive | inactive | – | – |
| COc1ccc2[nH]c3c(-c4cccc5ccccc45)nccc3c2c1 | 0.651 µM (active) | 0.82 µM (active) | – | – |
| CCOc1cn(-c2ccc(F)cc2C)nc1C(=O)Nc1ccc(Oc2ccnc3cc(OC)c(OC)cc23)c(F)c1 | 0.259 µM (active) | 0.651 µM (active) | – | – |
| CC1=CC(=O)C(=C(C)C)CC2C(C)(O)CCC12O (stereo not drawn) | inactive | inactive | – | – |
| CCOC(=O)c1c(C)nn(-c2cccc([N+](=O)[O-])c2)c1C | inactive | inactive | – | – |
| C[C@@H]1O[C@@H](O[C@H]2[C@H](OC(=O)[C@]34CCC(C)(C)C[C@H]3C3=CCC5[C@@]6(C)C[C@H](O)[C@H](O[C@@H]7O[C@H](CO)[C@@H](O)[C@H](O)[C@H]7O)[C@@](C)(CO)C6[C@H](O)C[C@@]5(C)[C@]3(C)CC4)OC[C@H](O)[C@@H]2O)[C@H](O)[C@H](O)[C@H]1O[C@@H]1OC[C@@H](O)[C@H](O[C@@H]2OC[C@](O)(CO)[C@H]2O)[C@H]1O (stereo partly drawn) | – | – | 85.2% [at 9.25 µM] (inactive) | 102% [at 9.25 µM] (inactive) |
| C=CCc1ccc(O[C@@H]2O[C@H](CO[C@@H]3O[C@H](CO)[C@@H](O)[C@H](O)[C@H]3O)[C@@H](O)[C@H](O)[C@H]2O)c(O)c1 | inactive | inactive | – | – |
| COc1cc(/C=C/C(=O)OC[C@H]2O[C@@H](OC3CC(C)=C(C(=O)O)C(C)(C)C3)[C@H](O)[C@@H](O)[C@@H]2O)cc(OC)c1O (stereo partly drawn) | inactive | inactive | – | – |

— PubChem BioAssay (NCATS)
